Common to all, as to type: functional
Test [1] deals with Plasmodium falciparum. Briefly: GSK_TCMDC: Inhibition of Plasmodium falciparum 3D7 in whole red blood cells, using parasite LDH activity as an index of growth. Test compounds present at 2uM.
Test [2] concerns Plasmodium falciparum. As to the kind of experiment: GSK_TCMDC: Inhibition of Plasmodium falciparum Dd2 in whole red blood cells, using parasite LDH activity as an index of growth. Test compounds present at 2uM.
Another test deals with HepG2. As to the kind of experiment: GSK_TCMDC: Percent inhibition of human HepG2 cell line. Test compounds present at 10uM.

The values below come from ChEMBL document CHEMBL1157539, “Thousands of chemical starting points for antimalarial lead identification” (Nature, 2010).

The structures appear in SMILES notation.

By Inhibition is commonly meant the drop in the measured response relative to a control, in per cent. The low end stands for little suppression, the high end for strong suppression.

Turning to `COc1cc(NC(=O)c2cc3c(C)nn(-c4cccc(C(F)(F)F)c4)c3s2)cc(OC)c1OC`, the Inhibition with Plasmodium falciparum [1] is 100%; with Plasmodium falciparum [2], 50%; with HepG2 it was 0%.
The corresponding values for `Nc1nc(N)c2c(ccc3c2ccn3Cc2cc3c(cc2Cl)OCO3)n1` are 95%, 94% and 58%.
Regarding `COc1ccc(-c2cc(C(=O)N[C@@H](CC3CCCCC3)C(=O)NC3CCCc4ccccc43)ccc2O)cc1` (stereo partly drawn), the Inhibition in the test on Plasmodium falciparum [1] was 98%; with Plasmodium falciparum [2] it was 97%; with HepG2, 7%.
On to `CCC[C@@H]([C@@H](Cc1ccc(C)s1)C(=O)N[C@@H](CNC(C)=O)C(=O)Nc1nccs1)N(O)C=O`, for which the Inhibition in the test with Plasmodium falciparum [1] was 97%; with Plasmodium falciparum [2], 96%; in the test with HepG2, 0%.
As for `O=C(O)C[C@H](NC(=O)CCCNC(=O)c1cccc(-c2ccc(Cl)c(Cl)c2)c1)C(=O)O`, the results for the Inhibition in the test with Plasmodium falciparum [1], in the test with Plasmodium falciparum [2] and in the test on HepG2 were 91%, 0% and 5%, respectively.
For `CCCCCCN1CCC(NCc2cccc([N+](=O)[O-])c2)CC1.O=C(O)C(F)(F)F`, the Inhibition in the test with Plasmodium falciparum [1] was determined as 100%; in the test on Plasmodium falciparum [2], 16%; in the test with HepG2, 0%.
For the molecule `COc1cccc(-c2csc(C(=O)NCC3CCN(Cc4ccc(C(C)C)cc4)C3)c2)c1.O=C(O)C(F)(F)F` (stereo not drawn), the figures for the Inhibition in the test on Plasmodium falciparum [1], with Plasmodium falciparum [2] and in the test on HepG2 were 86%, 9% and 35%, respectively.
As to `O=C(NCCCN1CCC(N2CCCCC2)CC1)C1=Cc2cc(Br)ccc2OC1`, the Inhibition in the test with Plasmodium falciparum [1] stood at 100%; with Plasmodium falciparum [2], 19%; in the test on HepG2 it was 26%.
The like results for `Cc1[nH]n(-c2cccc(C(F)(F)F)c2)c(=O)c1-c1ccc(Cl)cc1` were, in that order, 98%, 25% and 7%.
The like results for `COc1ccc(Oc2ccc(-c3c(C)[nH]c(C)c(Cl)c3=O)cc2)cc1` were, in that order, 97%, 97% and 0%.
Consider `COc1ccc2ncc(F)c(CCN3CC(O)C(CNCc4ccc5c(c4)OCCO5)C3)c2n1.Cl` (stereo not drawn), for which the Inhibition is reported as 94% in the test with Plasmodium falciparum [1], 35% in the test on Plasmodium falciparum [2] and 18% with HepG2.
